# Bioassay records deposited in PubChem by National Center for Advancing Translational Sciences (NCATS).
# TDP1 cell CPT: growth inhibition of DT40 Tdp1-/-;hTDP1 cells with camptothecin (screen for TDP1 inhibitors); chicken DT40 Tdp1-/-;hTDP1 cells + 20 nM CPT, ATP luminescence, 48 h; hit rate 12% among 420,000; Potency, µM (doses to about 46.2 µM), inactives show top-dose activity change, negative = growth inhibition, actives largely listed as inhibitors; further: nearly all actives have a fitted effect of over 55% in size
#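 Cell growth measured by CellTiter-Glo luminescence after a minimum 48 h, 37 C compound exposure with 20 nM CPT in Tdp1-knockout DT40 cells stably expressing hTDP1, seeded 400/well; qHTS titration format.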
# Gal4-VP16 FLuc: Gal4-VP16 reporter inhibition counter-screen; Drosophila S2 Gal4-VP16 UAS-luciferase, luminescence, 20 h; Potency, µM (series often up to 53.6 µM), without a hit: top-dose activity, negative = inhibition, usual class: inhibitors; hit rate 3.5% among 310,000; AID 2546;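 further: Gal4-VP16 expression switched on by copper sulfate through the metallothionein promoter; nearly all actives have a fitted effect of over 50% in size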
# DT40 TDP1 no CPT: qHTS for Inhibitors of human tyrosyl-DNA phosphodiesterase 1 (TDP1): qHTS in cells in absence of CPT | Potency, µM (series often up to 46.2 µM), for inactives: at the top dose activity change, negative = growth inhibition, most hits filed as inhibitors | DT40 Tdp1-/- hTDP1 cells, no CPT, ATP luminescence, 48 h | hit rate 15% among 420,000 | AID 686978, 2013; further: nearly all actives have a fitted effect of over 55% in size
#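 Compound effects on proliferation are scored in DT40 Tdp1-/-;hTDP1 cells in the absence of CPT. ATP levels (CellTiter-Glo luminescence) are recorded after a ≥48 hr, 37 °C incubation.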
# ELG1 repair inh: inhibitors of ELG1-dependent DNA repair in HEK293T cells | hit rate 2.3% among 330,000 | AID 504467 | Potency, µM (highest dose often 46.1 µM), for inactives: at the top dose activity change, negative = inhibition, usual class: inhibitors | HEK293T ELG1-luciferase reporter, luminescence, 16 h; DNA damage induced by 5-fluorouridine; further: nearly all actives have a fitted effect of over 55% in size
#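 Overnight (16 hr) co-exposure of 2,000 cells/well to 5-fluorouridine and compound at 37 °C preceded detection. Luciferase was quantified via ONE-Glo luminescence; loss of signal denotes inhibition.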
# 12-LOX inh: ALOX12 (human) lipoxygenase inhibition | P18054 | purified 12hLO, xylenol orange hydroperoxide absorbance | Potency, µM (highest dose often 108 µM), inactives show top-dose activity change, negative = inhibition, actives largely listed as inhibitors | AID 1671190 | hit rate 1.1% among 580,000
# Target sequence (P18054 whole entry, looked up): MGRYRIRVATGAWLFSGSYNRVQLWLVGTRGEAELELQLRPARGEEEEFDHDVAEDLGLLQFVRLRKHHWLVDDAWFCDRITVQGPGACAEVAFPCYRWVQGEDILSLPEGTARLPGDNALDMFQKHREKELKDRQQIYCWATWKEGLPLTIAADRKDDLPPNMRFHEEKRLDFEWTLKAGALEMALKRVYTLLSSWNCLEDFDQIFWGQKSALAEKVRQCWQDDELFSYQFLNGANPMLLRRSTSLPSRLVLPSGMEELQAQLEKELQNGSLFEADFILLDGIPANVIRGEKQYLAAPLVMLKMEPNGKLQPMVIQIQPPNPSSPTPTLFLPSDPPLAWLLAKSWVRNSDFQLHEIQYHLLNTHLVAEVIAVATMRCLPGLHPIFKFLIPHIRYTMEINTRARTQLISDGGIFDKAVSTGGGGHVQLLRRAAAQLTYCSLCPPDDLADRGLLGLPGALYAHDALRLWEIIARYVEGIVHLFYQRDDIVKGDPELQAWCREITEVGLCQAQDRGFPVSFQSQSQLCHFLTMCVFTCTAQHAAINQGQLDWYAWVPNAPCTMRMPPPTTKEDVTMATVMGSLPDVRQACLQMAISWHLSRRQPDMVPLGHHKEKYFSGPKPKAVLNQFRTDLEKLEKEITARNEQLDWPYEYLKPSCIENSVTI
#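 Purified human 12hLO (150 nM final) in 25 mM Hepes, 0.01% Triton X-100, pH 7.0 was preincubated 15 min at room temperature with compound. Then 40 uM arachidonic acid was added, 30 min. Hydroperoxide was read by Fe-XO absorbance ratio 573/405 nm.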
# RORg inh: ROR gamma (mouse) transcription inhibition | P51450 | Drosophila S2 Gal4-RORgamma UAS-luciferase reporter, 20 h | Potency, µM (highest dose often 53.6 µM), for the others: top-dose activity change, negative = inhibition, hits mostly inhibitors | hit rate 5.4% among 310,000 | AID 2551; further: nearly all actives have a fitted effect of over 60% in size
#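 Compounds are pin-transferred onto Drosophila Schneider cells expressing a copper-inducible Gal4–ROR gamma transactivation domain fusion. After 1 hr, copper sulfate is added to 700 uM final; luciferase is read 20 hr later.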
# An asterisk follows results filed as active; ? = inconclusive; · = no result given; [ ] = another dose, or the depositor's remark. A selection: hits, their analogues and other compounds. The true share with any hit is near 15%. The call rests on the fitted dose curve; in most records, active means well fitted curve in the direction sought with a large enough effect; inconclusive means small, poorly fitted or top-dose-only effect, or another doubt; inactive means no such curve, though single readings can be large; an effect the other way counts as inactive or inconclusive. On the % scale 0 is the no-effect control and ±100 the full control effect; potency means the concentration at half of the fitted maximal effect.
SMILES,TDP1 cell CPT,Gal4-VP16 FLuc,DT40 TDP1 no CPT,ELG1 repair inh,12-LOX inh,RORg inh
Cc1ccc(S(=O)(=O)N2CCCN(c3nc(-c4cccs4)nc4ccccc34)CC2)cc1,13µM*,·,?,·,·,·
CCCNC(=O)c1ccc2c(c1)NC(=O)CS2,·,·,·,·,-58%,·
CC[N+](C)(C)c1ccc(/C=C/c2ccc3ccccc3n2)cc1,0.028µM*,·,?,·,·,·
COC(=O)[C@]12CCCCC=C1N(CCc1ccc(OC)c(OC)c1)C(=O)[C@H](CC(=O)NCc1cccc3ccccc13)C2,10µM*,·,9.2µM*,·,-8%,·
COC(=O)c1ccc(NC(=O)CC2C(=O)N(c3cccc(OC)c3)C(=O)N2Cc2cccs2)cc1 (configuration not stated),?,·,?,·,-10%,·
COCCOC(=O)c1c(C)oc2ccc(NS(=O)(=O)c3ccc(C(=O)O)cc3)cc12,-2%,-1%,-27%,-2%,-4%,-25%
CCc1ccc(-n2cnc3cc(C(=O)NCc4ccc(C)cc4)ccc32)cc1,15µM*,·,15µM*,·,-23%,·
COc1ccc2c(c1)c(CCNNC(=O)C(C)(C)C)c(C)n2C(=O)c1ccc(Cl)cc1,23µM*,·,16µM*,·,2%,·
N#Cc1nccnc1S(=O)(=O)c1cccs1,0.65µM*,3.5µM*,1µM*,?,316%,3.2µM*
Cc1ccc(N(CC(=O)NCCc2ccc(Cl)cc2)S(=O)(=O)c2c(C)noc2C)cc1,23µM*,6%,15µM*,-1%,11%,?
Cc1ccc(Nc2sc(C(=O)c3ccccc3)c(N)c2C(=O)Nc2ccc(Cl)cc2)cc1,?,·,18µM*,·,?,·
COc1ccc(NC(=O)c2cn(C)c(=O)c3cc(OC)c(OC)cc23)cc1OC,16%,-6%,-18%,-24%,5%,-1%
O=S(=O)(c1cc(F)ccc1F)N1CCN(Cc2ccc3c(c2)CCO3)CC1,·,·,·,·,-7%,·
CC(=O)c1cccc(NC(=O)c2sc3nc(-c4ccc(F)cc4)cn3c2C)c1,·,·,·,·,-8%,·
COc1ccccc1NS(=O)(=O)c1cccc(C(=O)N(C)Cc2cccs2)c1,23µM*,4%,23µM*,5%,1%,25%
CN(C)CCNC(=O)c1cccc2nc3cccc(F)c3nc12,0.082µM*,·,0.26µM*,·,-24%,·
O=C1CCCC/C1=C/Nc1cccc(C(F)(F)F)c1,-26%,-6%[10 µM],10%,?,-13%,?
O=C(c1ccnc(-c2cncnc2)c1)N1CCCC1,·,·,·,·,46%,·
Cc1cc(NC(=O)CCS(=O)(=O)c2nc(-c3ccccc3)cc(C(F)(F)F)n2)no1,1.6µM*,7%,1.8µM*,?,0%,-4%
Cc1cnc(-c2cccnc2)n1CC1CCN(C(=O)c2ccco2)CC1,·,·,·,·,11%,·
CCCCn1c(=O)n(CC(=O)Nc2c(C)cccc2C)c(=O)c2c1ncn2CCC(C)C,·,·,·,·,5%,·
CCOC(=O)c1sc(NC(=O)CSc2n[nH]c(-c3ccncc3)n2)c(C#N)c1C,?,-5%,?,18µM*,0%[57.4 µM],1%
Cc1c(C(=O)Nc2cnccn2)oc2ccccc12,12µM*,-2%,?,?,18%,?
Cn1c(=O)c2nc(SCC(=O)Nc3ccc(F)c(Cl)c3)n(C)c2n(C)c1=O,·,·,·,·,-6%,·
CC(=O)c1ccc(N2CCN(C(=O)C(=O)c3cn(CC(=O)N4CCCCCC4)c4ccccc34)CC2)cc1,23µM*,?,13µM*,-10%,0%,18%
O=C(O)C1=NOC2CN([S+](=O)([O-])c3cccs3)CC12 (configuration not stated),·,·,·,·,-1%[6.33 µM],·
CSc1nc(=O)[nH]c2nc[nH]c12,-2%,·,-2%,·,·,·
C/C=C(/C)C(=O)Nc1cccc(C2=NOC3(C2)C[C@H](C(N)=O)N(C(=O)COc2ccc(Cl)cc2)C3)c1 (some centres not stated),?,0%,?,?,?,-10%
